According to ChEMBL document CHEMBL3988442, “University of Dundee, Small-Polar-MMV Screening Library” (2021):
The whole screen tested about 48,000 compounds, of which about 13,000 (27%) showed an effect of 50% or more. The list shows a part of the results.

The compounds below were run on Wolbachia pipientis (assay: Anti-Wolbachia Cell-Based Screen). Conditions: 5 µM.
Format: functional
Design: scale not given: in the data most compounds retested in dose-response had high values

SMILES | Percent Effect
COCC1CN(C(=O)c2ccco2)Cc2nccn2C1 (configuration not stated) | 4.87%
COc1cc(F)c(S(=O)(=O)N2c3ncccc3NC(=O)C2C)cc1OC (configuration not stated) | -16.51%
O=C(NCC(O)c1ccc(F)c(F)c1)c1ccccc1F (configuration not stated) | -40.57%
CNC(=O)C(NC(C)=O)c1ccc(F)c(F)c1 (configuration not stated) | -14.34%
CCC(C)NS(=O)(=O)Cc1cccc(NC(=O)C2=CCCC2)c1 (configuration not stated) | -11.93%
COc1nc(C)c(C(=O)N2CCC(C(O)Cc3ccccc3)CC2)s1 (configuration not stated) | 114.7%
CC(=O)NCc1nnc2n1CCN(c1nc(C)nc3sccc13)CC2 | -5.354%
CC(C)CC(NC(=O)c1cccc(F)c1F)C(=O)Nc1cc[nH]n1 (configuration not stated) | -2.094%
O=C(C1CC(=O)N(c2ccccc2Br)C1)N1CCCCCC1 (configuration not stated) | 6.985%
O=C1CO[C@H](c2ccc(NS(=O)(=O)c3ccccc3)cc2)[C@@H](CO)N1 | -4.896%
CCOc1cc(C)nc(N2CCN(C(=O)CC)CC2)n1 | -2.122%
O=C(CCn1cncn1)NC1CCS(=O)(=O)C1 (configuration not stated) | 5.446%
COCC(O)CN1CCC(=O)N(Cc2ccccc2)Cc2ccccc21 (configuration not stated) | 97.49%
Cc1cc(C)n(CC2CN(Cc3nc4ccccc4s3)CCO2)n1 (configuration not stated) | 100.5%
Cc1nnsc1CNC(=O)Nc1cccc(N2CCN(C)C2=O)c1 | -31.37%
CCN1CC2(CCN(C(=O)C(C)Oc3cccc(Cl)c3)CC2)OC1=O (configuration not stated) | -19.97%
FC(F)c1nnc2ccc(N3CCC4(CCCCC4)C3)nn12 | -13.07%
Cc1cc(CN2CCN(C(=O)NC(C)Cn3ccnc3)CC2)no1 (configuration not stated) | -2.401%
O=C(CCCNc1ncccn1)N1CCCC(n2cccn2)C1 (configuration not stated) | 2.216%
O=C1CC2(CCCCC2)CC(=O)N1CC(O)COCc1ccc(Cl)cc1 (configuration not stated) | -11.1%
O=C(NCC1SCCc2ccccc21)c1cscn1 (configuration not stated) | 1.343%
COc1ccc(C(C)N(C)Cc2c(C3CC3)[nH]c3ncccc23)cc1.Cl (configuration not stated) | 91.7%
Cc1ncsc1C(=O)N1CCC(Nc2cccnn2)CC1 | -12.54%

SMILES | Percent Effect
Cc1ccc(N2CCCc3sc(C(=O)NCCC#N)nc32)nn1.O=C(O)C(F)(F)F | -4.317%
CCC(C)N(Cc1cccnc1)Cc1ccccc1Cn1cccn1 (configuration not stated) | 1.099%
Cc1ncc(CN)c(-c2cn(C)c3ccccc23)n1 | 142.3%
Cc1nnsc1C(=O)N1CCC2(CC1)c1nc[nH]c1CCN2CC(C)C | -5.32%
CCn1cc(CN2CCCN(C(=O)CCc3ccncc3)CC2)cn1 | -3.575%
CCS(=O)(=O)N1CC[C@@H]2[C@H](CC1)N(Cc1cccnc1)CCS2(=O)=O.O=C(O)C(F)(F)F.O=C(O)C(F)(F)F | 110.8%
O=C1O[C@@H]2CN(Cc3cccc(F)c3)C[C@@H]2N1CCCN1CCOCC1 | 11.87%
CCNC(=O)[C@@H]1C[C@H](NC(=O)c2cc(=O)[nH]c3ccc(C)cc23)CN1C | 116.2%
N#Cc1ccccc1CN1CCc2sccc2C1 | -11.84%
COC(=O)N1CCc2ccccc2C1C(=O)NCC(F)(F)F (configuration not stated) | 5.157%
CCN(Cc1ccncc1)C1CCCN(Cc2ccc(F)cc2OC)C1 (configuration not stated) | -6.511%
O=c1c(-c2ccnc(NC3CCCCC3)n2)cnc2sc(Cl)cn12 | 123.9%
COc1c(C2CCCN2C(=O)c2cc(Cl)c[nH]2)c(C)nn1C (configuration not stated) | 7.72%
O=C(c1ccc2[nH]nnc2c1)N1C[C@H](O)[C@]2(CCCO2)C1 | 107.9%
CCc1ncc(C(=O)N2CCN(Cc3ncccc3C)CC2)cn1 | 86.86%
CNc1ncccc1CN1CCN(C)CC(C(N)=O)C1 (configuration not stated) | 105.8%
COCC1CN(C(=O)Cc2cccs2)Cc2c1cnn2C (configuration not stated) | -7.933%
CCc1ncc2c(n1)CN(Cc1nc(-c3ccsc3)no1)CC2 | -2.841%
COc1ccc(CN2CC[C@H](c3nnc(-c4ccco4)o3)C2)cc1 | 27.76%
CC(NCC1CCS(=O)(=O)CC1)c1cccc(OC(F)F)c1 (configuration not stated) | 6.07%
CCN(CC1CCOC1)C(=O)c1ccccc1S(=O)(=O)CC (configuration not stated) | 111.1%
Cc1ccccc1C(C(=O)N(C)CCc1cn[nH]c1)N(C)C (configuration not stated) | 13.24%
Cc1cccc(-c2nc(C)nn2CC(=O)N(C)C2CC2)c1 | -1.032%

SMILES | Percent Effect
Cc1cc(N2CCC3(CCCN(CCO)C3=O)C2)nc2cc(Cl)ccc12 (configuration not stated) | 98.58%
CC(C(=O)NC1CC1)S(=O)(=O)Cc1csc(-c2cccs2)n1 (configuration not stated) | -10.04%
Cc1ccsc1CNc1cc(N2CCCC2CO)ncn1 (configuration not stated) | 12.33%
Cn1c(=O)[nH]c2cc(C(=O)OCCCn3ccccc3=O)ccc21 | -6.987%
Cc1nc(CCN2CCC(Oc3ccccc3F)CC2)cs1 | -0.6309%
Cc1cc(CN2CCC(CNC(=O)c3ccc4[nH]cnc4c3)C2)[nH]n1 (configuration not stated) | 4.896%
CC(C)CN1CCCC1c1ccc(C(=O)Nc2cn(C)nn2)s1 (configuration not stated) | 6.317%
CCN1C(=O)C2(CCCCC2)NC1c1cc(C#N)n(C)c1C (configuration not stated) | 8.458%
COc1ccc(C(=O)Nc2ccccc2-c2ccc(=O)n(C)n2)cc1 | 17.03%
Cc1noc([C@@]23CCO[C@@H]2CCN(C(=O)c2sccc2C)C3)n1 | -13.91%
O=C1NCCCCC1Sc1nnc(C2CC2)n1C1CC1 (configuration not stated) | -22.11%
CC(C)c1nc(CC(=O)Nc2nc(CN3CCCCCC3)cs2)cs1 | 13.84%
Cc1c(CS(C)(=O)=O)cccc1NCC1CCCCC1 | 1.975%
CCOc1ccc(CN2CCCC(c3cc4ncccc4[nH]3)C2)cc1 (configuration not stated) | 111.1%
Cc1ccccc1C(C#N)NC(=O)c1cccc2c1OCCO2 (configuration not stated) | 0.1196%
Cc1c(C(C)NC(=O)Nc2ccc(F)c(F)c2)cnn1C (configuration not stated) | 0.41%
CCc1nc(C)ncc1C(=O)N1CC(=O)N(C)c2ccccc21 | -0.2346%
Cc1cc(C)n(CC2CN(CC(=O)NC3CCOCC3)CCO2)n1 (configuration not stated) | 89.87%
Cc1nc(C)n(CC2CN(Cc3nc4ccccc4s3)CCO2)n1 (configuration not stated) | 214.4%
Cc1ncsc1CCN(C)Cc1cc2n(n1)CCN(Cc1ncc[nH]1)C2 | 0.3121%
O=C(O)c1ccc(F)c(S(=O)(=O)Nc2c(F)cccc2-n2cccn2)c1 | -5.743%
